Activity calls are given as the source filed them. Rule for the calls: active = hit-call score of the fitted dose curve at least 0.9, where 1 is the maximum; inactive = score below 0.9.
What was measured:
Conditions in all cases: mRNA level, 48 h; actives raise or lower the signal
[1] = read-out: 3-Hydroxy-3-Methylglutaryl-CoA Synthase 2 (HMGCS2), HMGCS2 (gene 3158); assay: LTEA_HepaRG_HMGCS2: Life Technologies and Expression Analysis (LTEA) Assay for 3-Hydroxy-3-Methylglutaryl-CoA Synthase 2 (HMGCS2) using HepaRG (AID 2283504)
How it was run: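 Differentiated human HepaRG cells were exposed in duplicate for 48 h in serum-free induction medium to eight concentrations (top 100 uM, half-log steps, 0.5% DMSO). HMGCS2 mRNA was quantified by TaqMan qRT-PCR, normalised to ACTB, GAPDH and POLR2A, then fitted bidirectionally against DMSO.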

[2] = read-out: HGF (gene 3082); assay: LTEA_HepaRG_HGF: Life Technologies and Expression Analysis (LTEA) Assay for Hepatocyte Growth Facto (HGF) using HepaRG (AID 2283505)
How it was run: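 Differentiated human HepaRG cells in serum-free induction medium were exposed in duplicate for 48 h to eight concentrations (top 100 uM, half-log steps, 0.5% DMSO). HGF mRNA was quantified by qRT-PCR, normalized to ACTB, GAPDH and POLR2A.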

[3] = read-out: Insulin Like Growth Factor 1 (IGF1), IGF1 (gene 3479); assay: LTEA_HepaRG_IGF1: Life Technologies and Expression Analysis (LTEA) Assay for Insulin Like Growth Factor 1 (IGF1) using HepaRG (AID 2283506)
How it was run: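 qRT-PCR readout of IGF1 mRNA, normalized to three housekeeping genes, after 48 h chemical exposure of HepaRG cells. Concentrations: 8-point half-log series, top 100 uM, 0.5% DMSO vehicle. Gain or loss fitted against DMSO baseline.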

[4] = read-out: Intercellular Adhesion Molecule 1 (ICAM1), ICAM1 (gene 3383); assay: LTEA_HepaRG_ICAM1: Life Technologies and Expression Analysis (LTEA) Assay for Intercellular Adhesion Molecule 1 (ICAM1) using HepaRG (AID 2283507)
How it was run: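 Differentiated HepaRG cells in serum-free induction medium were exposed in duplicate for 48 h to eight half-log concentrations up to 100 uM in 0.5% DMSO. Transcript levels were measured by qRT-PCR normalized to ACTB, GAPDH and POLR2A; bidirectional fits relative to DMSO.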

[5] = read-out: Insulin-like growth factor-binding protein 1 (IGFBP1), IGFBP1 (gene 3484); assay: LTEA_HepaRG_IGFBP1: Life Technologies and Expression Analysis (LTEA) Assay for Insulin-like growth factor-binding protein 1 (IGFBP1) using HepaRG (AID 2283508)
How it was run: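 Differentiated human HepaRG cells in serum-free induction medium were exposed in duplicate for 48 h to eight concentrations, top 100 uM with half-log dilutions, in 0.5% DMSO. Transcript levels came from qRT-PCR normalised to ACTB, GAPDH and POLR2A, fitted bidirectionally against DMSO.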

[6] = read-out: Interleukin 6 (IL6), IL6 (gene 3569); assay: LTEA_HepaRG_IL6: Life Technologies and Expression Analysis (LTEA) Assay for Interleukin 6 (IL6) using HepaRG (AID 2283509)
How it was run: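 Transcript levels, normalized to three housekeeping genes, were quantified by qRT-PCR after 48 h chemical treatment of HepaRG cells. Eight-point half-log series from 100 uM in 0.5% DMSO, duplicates. Fitted both directions against DMSO baseline.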

[7] = read-out: Interleukin 6 Receptor (IL6R), IL6R (gene 3570); assay: LTEA_HepaRG_IL6R: Life Technologies and Expression Analysis (LTEA) Assay for Interleukin 6 Receptor (IL6R) using HepaRG (AID 2283510)
How it was run: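 HepaRG, 48 h exposure, 8-pt half-log series, top 100 uM, 0.5% DMSO vehicle, duplicates. Read-out: TaqMan qRT-PCR of IL6R transcript, housekeeping-gene normalized. Gain or loss fitted relative to DMSO baseline.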

[8] = read-out: Potassium channel subfamily K member 1 (KCNK1), KCNK1 (gene 3775); assay: LTEA_HepaRG_KCNK1: Life Technologies and Expression Analysis (LTEA) Assay for Potassium channel subfamily K member 1 (KCNK1) using HepaRG (AID 2283511)
How it was run: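 KCNK1 transcript measured by TaqMan qRT-PCR against three housekeeping genes, after HepaRG cells were treated 48 h with eight half-log concentrations (top 100 uM, 0.5% DMSO). Curves fitted bidirectionally relative to vehicle.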

[9] = read-out: Keratin 19 (KRT19), KRT19 (gene 3880); assay: LTEA_HepaRG_KRT19: Life Technologies and Expression Analysis (LTEA) Assay for Keratin 19 (KRT19) using HepaRG (AID 2283512)
How it was run: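 Differentiated human HepaRG cells, plated 48 h, were exposed in duplicate for 48 h in serum-free induction medium to eight half-log concentrations up to 100 uM in 0.5% DMSO. KRT19 mRNA was quantified by qRT-PCR, normalized to ACTB, GAPDH and POLR2A, and fitted bidirectionally versus DMSO.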

[10] = read-out: JUN Transcription Factor, JUN (gene 3725); assay: LTEA_HepaRG_JUN: Life Technologies and Expression Analysis (LTEA) Assay for JUN Transcription Factor using HepaRG (AID 2283513)
How it was run: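 HepaRG, 48 h exposure, 8-pt half-log series top 100 uM, 0.5% DMSO, duplicate. JUN mRNA by qRT-PCR (Fluidigm), housekeeping-normalized (ACTB/GAPDH/POLR2A); bidirectional curve fit vs DMSO baseline.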

[11] = read-out: Lipase C (LIPC), LIPC (gene 3990); assay: LTEA_HepaRG_LIPC: Life Technologies and Expression Analysis (LTEA) Assay for Lipase C (LIPC) using HepaRG (AID 2283514)
How it was run: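 LIPC expression was quantified by qRT-PCR against three housekeeping genes (ACTB, GAPDH, POLR2A). Differentiated human HepaRG cells received eight half-log doses (top 100 uM, 0.5% DMSO) in duplicate for 48 h; fitting bidirectional relative to DMSO.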

[12] = read-out: Lipoprotein lipase (LPL), LPL (gene 4023); assay: LTEA_HepaRG_LPL: Life Technologies and Expression Analysis (LTEA) Assay for Lipoprotein lipase (LPL) using HepaRG (AID 2283515)
How it was run: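 LPL transcript levels quantified by TaqMan qRT-PCR against three housekeeping genes after 48 h chemical treatment of HepaRG cells. Eight-point half-log series from 100 uM in 0.5% DMSO, tested in duplicate; bidirectional fitting versus vehicle.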

[13] = read-out: MicroRNA 122 (MIR122), gene 406906; assay: LTEA_HepaRG_MIR122: Life Technologies and Expression Analysis (LTEA) Assay for MicroRNA 122 (MIR122) using HepaRG (AID 2283516); note: the transcript read is the microRNA miR-122
How it was run: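 qRT-PCR read-out (TaqMan, Fluidigm array), normalized to three housekeeping genes; HepaRG cells dosed 48 h at 8 concentrations up to 100 uM in 0.5% DMSO, duplicate; gain or loss fitted against DMSO baseline.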

[14] = read-out: matrix metalloproteinase-10 (MMP10), MMP10 (gene 4319); assay: LTEA_HepaRG_MMP10: Life Technologies and Expression Analysis (LTEA) Assay for matrix metalloproteinase-10 (MMP10) using HepaRG (AID 2283517)
How it was run: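 Expression measured by TaqMan qRT-PCR with ACTB/GAPDH/POLR2A normalisation after 48 h chemical exposure of HepaRG cells. Eight half-log concentrations, top 100 uM, 0.5% DMSO vehicle, duplicates; gain or loss fitted against vehicle.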

[15] = read-out: MYC, MYC (gene 4609); assay: LTEA_HepaRG_MYC: Life Technologies and Expression Analysis (LTEA) Assay for MYC using HepaRG (AID 2283518)
How it was run: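 Differentiated human HepaRG cells, plated 48 h then switched to serum-free induction medium, were exposed in duplicate for 48 h to 8-point half-log series up to 100 uM in 0.5% DMSO. MYC mRNA measured by qRT-PCR, normalized to ACTB/GAPDH/POLR2A.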

[16] = read-out: matrix metalloproteinase-3 (MMP3), MMP3 (gene 4314); assay: LTEA_HepaRG_MMP3: Life Technologies and Expression Analysis (LTEA) Assay for matrix metalloproteinase-3 (MMP3) using HepaRG (AID 2283519)
How it was run: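 Fluidigm-based TaqMan qRT-PCR, normalized to ACTB, GAPDH and POLR2A and fitted bidirectionally versus 0.5% DMSO, measured transcript levels. Treatment: duplicate 48 h exposures of HepaRG cells, ~100,000/well, to eight half-log concentrations topping at 100 uM.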

[17] = read-out: Paternally Expressed 10 (PEG10), PEG10 (gene 23089); assay: LTEA_HepaRG_PEG10: Life Technologies and Expression Analysis (LTEA) Assay for Paternally Expressed 10 (PEG10) using HepaRG (AID 2283520);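 for AC50: PEG10 transcript by qRT-PCR normalised to ACTB GAPDH and POLR2A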
How it was run: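 qRT-PCR read-out: PEG10 mRNA normalised to three housekeeping genes, fitted bidirectionally against 0.5% DMSO vehicle. HepaRG cells received test chemicals for 48 h in serum-free induction medium, 8 points, top 100 uM, half-log steps.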

[18] = read-out: Hypoxia-inducible factor 1-alpha (Homo sapiens) (UniProt Q16665); assay: LTEA_HepaRG_HIF1A: Life Technologies and Expression Analysis (LTEA) Assay for Hypoxia-inducible factor 1 (HIF1A) Trancription factor using HepaRG (AID 2283503);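 note: HIF1A transcript by TaqMan qRT-PCR normalized to ACTB GAPDH and POLR2A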
How it was run: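 Gain- or loss-of-signal HIF1A mRNA changes are fitted against a DMSO baseline. HepaRG cultures receive eight concentrations, highest 100 uM, for 48 h in serum-free induction medium with 0.5% DMSO.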

[19] = read-out: Nuclear factor NF-kappa-B p105 subunit (Homo sapiens) (UniProt P19838); assay: LTEA_HepaRG_NFKB1: Life Technologies and Expression Analysis (LTEA) Assay for Nuclear Factor Kappa B Subunit 1 (NFKB1) using HepaRG (AID 2283521);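 note: TaqMan qRT-PCR transcript normalised to ACTB GAPDH and POLR2A housekeeping genes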
How it was run: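 Differentiated human HepaRG cells in serum-free induction medium with 0.5% DMSO were exposed for 48 h to eight half-log concentrations, top 100 uM, in duplicate. NFKB1 mRNA measured by Fluidigm TaqMan qRT-PCR, normalised to ACTB, GAPDH and POLR2A; bidirectional fit versus DMSO.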

Measured: AC50

Sequence of Hypoxia-inducible factor 1-alpha (Homo sapiens) (Q16665 whole entry, looked up): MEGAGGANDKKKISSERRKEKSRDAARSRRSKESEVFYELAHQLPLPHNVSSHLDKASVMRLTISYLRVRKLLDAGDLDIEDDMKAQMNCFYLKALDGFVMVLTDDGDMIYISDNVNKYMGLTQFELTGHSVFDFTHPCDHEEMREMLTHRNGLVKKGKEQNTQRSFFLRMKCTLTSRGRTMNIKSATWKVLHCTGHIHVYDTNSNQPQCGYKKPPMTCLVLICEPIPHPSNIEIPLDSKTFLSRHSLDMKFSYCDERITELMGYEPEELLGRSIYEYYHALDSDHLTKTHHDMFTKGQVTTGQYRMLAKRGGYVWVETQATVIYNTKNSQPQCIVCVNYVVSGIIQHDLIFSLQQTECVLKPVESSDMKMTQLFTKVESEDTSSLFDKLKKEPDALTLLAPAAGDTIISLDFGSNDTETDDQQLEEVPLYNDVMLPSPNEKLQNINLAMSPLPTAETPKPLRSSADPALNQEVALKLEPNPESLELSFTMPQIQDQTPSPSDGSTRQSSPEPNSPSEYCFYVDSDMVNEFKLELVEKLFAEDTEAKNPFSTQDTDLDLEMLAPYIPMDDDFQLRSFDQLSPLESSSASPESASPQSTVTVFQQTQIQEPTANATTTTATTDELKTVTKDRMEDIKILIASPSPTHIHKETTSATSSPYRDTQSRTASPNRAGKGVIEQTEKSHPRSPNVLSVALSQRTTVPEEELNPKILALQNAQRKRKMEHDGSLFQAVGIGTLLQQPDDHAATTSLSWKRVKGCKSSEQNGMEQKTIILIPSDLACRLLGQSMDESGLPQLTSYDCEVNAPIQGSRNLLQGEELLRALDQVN
Sequence of Nuclear factor NF-kappa-B p105 subunit (Homo sapiens) (P19838 whole entry, looked up): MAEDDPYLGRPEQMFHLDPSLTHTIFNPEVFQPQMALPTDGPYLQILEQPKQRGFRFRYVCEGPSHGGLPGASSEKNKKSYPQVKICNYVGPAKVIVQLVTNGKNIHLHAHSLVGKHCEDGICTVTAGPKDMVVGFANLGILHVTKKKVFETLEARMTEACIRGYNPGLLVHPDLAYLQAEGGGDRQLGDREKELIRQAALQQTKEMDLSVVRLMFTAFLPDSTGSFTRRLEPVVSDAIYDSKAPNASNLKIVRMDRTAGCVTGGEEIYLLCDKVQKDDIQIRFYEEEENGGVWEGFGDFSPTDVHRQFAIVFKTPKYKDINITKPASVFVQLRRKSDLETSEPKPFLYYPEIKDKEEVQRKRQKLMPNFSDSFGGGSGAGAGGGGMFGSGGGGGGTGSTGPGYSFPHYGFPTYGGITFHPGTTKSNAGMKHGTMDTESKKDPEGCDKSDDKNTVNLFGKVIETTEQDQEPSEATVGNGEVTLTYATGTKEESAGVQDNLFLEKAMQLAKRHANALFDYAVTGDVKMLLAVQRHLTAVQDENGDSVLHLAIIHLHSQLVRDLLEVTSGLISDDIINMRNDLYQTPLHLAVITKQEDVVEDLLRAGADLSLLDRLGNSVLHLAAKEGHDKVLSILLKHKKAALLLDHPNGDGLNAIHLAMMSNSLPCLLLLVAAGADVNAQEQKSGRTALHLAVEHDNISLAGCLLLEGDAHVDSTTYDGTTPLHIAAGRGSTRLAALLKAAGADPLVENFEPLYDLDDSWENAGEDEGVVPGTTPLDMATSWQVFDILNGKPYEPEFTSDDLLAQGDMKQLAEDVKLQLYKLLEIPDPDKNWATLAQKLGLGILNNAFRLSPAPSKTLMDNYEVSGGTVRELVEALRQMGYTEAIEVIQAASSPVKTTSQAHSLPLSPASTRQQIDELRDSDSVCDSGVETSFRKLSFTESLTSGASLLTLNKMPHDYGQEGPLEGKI

Cc1ncc(CO)c(CO)c1O
inactive: [1] | [2] | [3] | [4] | [5] | [6] | [7] | [8] | [9] | [10] | [11] | [12] | [13] | [14] | [15] | [16] | [17]

CCO[Si](CCCNC(N)=O)(OCC)OCC
inactive: [18] | [1] | [2] | [3] | [4] | [5] | [6] | [7] | [8] | [9] | [10] | [11] | [12] | [13] | [15] | [16] | [17]

COc1cccc([C@H](O)C2CCN(CCc3ccc(F)cc3)CC2)c1OC
inactive: [18] | [1] | [2] | [3] | [4] | [6] | [7] | [8] | [10] | [11] | [13] | [15] | [16] | [19]
active: [5] 33.6 µM | [9] 15.3 µM | [12] 71.6 µM | [17] 9.92 µM

CCCC(=O)OCCC(C)C
inactive: [18] | [1] | [2] | [3] | [4] | [5] | [6] | [7] | [8] | [9] | [10] | [11] | [12] | [13] | [15] | [16] | [17] | [19]

From PubChem BioAssay (EPA / NIEHS)
